Reference: PubChem BioAssay AID1159580 (chemical genetic matrix, 2015)
Where “and” joins values, the source holds several entries; their conditions need not be identical. Equal entries are not always repeated. In all, about 5,500 compounds went through this assay and about 2,000 (36%) were called active. Inconclusive results (about 18%) are left out. No stated cut-off is given here; in the data, active means normalized growth mostly below about 0.91 (no sharp cut-off); inconclusive means no clear call, values can overlap the other calls; inactive means mostly above about 0.92. The list shows a part of the results.

Assay: chemical genetic growth profiling, strain panel (AID 1159580);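 further: tested at 20 µM; growth read once vehicle control cultures reached saturation at 30 °C; 1 = growth at the plate median or of vehicle wells; lower values mean less growth of the strain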
Conditions: S. cerevisiae deletion strains, growth OD

Measured: normalized growth

OC(CCN1CCCC1)(c1ccccc1)C1CCCCC1 (centres undefined)
inactive: locus YAL021C, strain ccr4, hits give low values 0.994 | locus YAL026C, strain drs2, hits give low values 1 | locus YAL030W, strain snc1, hits give low values 0.986 | locus YBL061C, strain skt5, hits give low values 0.989 | locus YBR009C, strain hhf1, hits give low values 1 | locus YBR021W, strain FUR4, hits give low values 0.947 | locus YBR023C, strain chs3, hits give low values 0.987 | locus YBR171W, strain sec66, hits give low values 0.965 | locus YBR229C, strain ROT2, hits give low values 0.988 | locus YBR231C, strain swc5, hits give low values 0.977 | locus YBR279W, strain paf1, hits give low values 1 | locus YCL011C, strain gbp2, hits give low values 0.998 | locus YCL016C, strain dcc1, hits give low values 1.01 | locus YCL029C, strain bik1, hits give low values 0.985 | locus YCL061C, strain MRC1, hits give low values 0.976 | locus YCL069W, strain vba3, hits give low values 0.98 | locus YCR088W, strain abp1, hits give low values 0.976 | locus YDL005C, strain med2, hits give low values 0.984 | locus YDL035C, strain GPR1, hits give low values 0.994 | locus YDL040C, strain nat1, hits give low values 0.989 | locus YDL074C, strain BRE1, hits give low values 1.01 | locus YDL101C, strain DUN1, hits give low values 0.995 | locus YDL134C, strain PPH21, hits give low values 0.99 | locus YDL185W, strain tfp1, hits give low values 0.979 | locus YDL192W, strain arf1, hits give low values 0.986 | locus YDR001C, strain nth1, hits give low values 0.991 | locus YDR069C, strain doa4, hits give low values 0.986 | locus YDR101C, strain arx1, hits give low values 0.982 | locus YDR137W, strain rgp1, hits give low values 1.05 | locus YDR150W, strain NUM1, hits give low values 1 | locus YDR159W, strain sac3, hits give low values 0.991 | locus YDR162C, strain NBP2, hits give low values 0.995 | locus YDR195W, strain ref2 0.942 | locus YDR297W, strain sur2, hits give low values 0.978 | locus YDR318W, strain mcm21, hits give low values 0.973 | locus YDR334W, strain swr1, hits give low values 0.983 | locus YDR335W, strain msn5, hits give low values 0.981 | locus YDR388W, hits give low values 0.976 | locus YDR392W, strain spt3, hits give low values 1 | locus YDR502C, strain sam2, hits give low values 1 | locus YEL003W, strain gim4, hits give low values 0.975 | locus YEL037C, strain rad23, hits give low values 0.982 | locus YEL061C, strain CIN8 (second series), hits give low values 0.986 | locus YEL061C, strain CIN8, hits give low values 0.998 | locus YER015W, strain faa2, hits give low values 0.989 | locus YER016W, strain bim1, hits give low values 0.998 | locus YER110C, hits give low values 0.975 | locus YER111C, strain swi4, hits give low values 1 | locus YER155C, strain BEM2 (second series), hits give low values 0.946 | locus YER155C, strain BEM2, hits give low values 0.99 | locus YER167W, strain BCK2, hits give low values 0.992 | locus YFR010W, strain ubp6, hits give low values 0.976 | locus YGL078C, strain dbp3, hits give low values 0.985 | locus YGL086W, strain mad1, hits give low values 0.994 | locus YGL167C, strain pmr1, hits give low values 0.985 | locus YGL173C, strain kem1, hits give low values 0.972 | locus YGL227W, strain vid30, hits give low values 0.99 | locus YGL240W, strain doc1, hits give low values 0.963 | locus YGL248W, strain PDE1, hits give low values 0.996 | locus YGL253W, strain hxk2, hits give low values 1.01 | locus YGR078C, strain PAC10, hits give low values 0.998 | locus YGR135W, strain pre9, hits give low values 0.983 | locus YGR229C, strain SMI1, hits give low values 0.993 | locus YGR252W, strain gcn5, hits give low values 1.01 | locus YHR013C, strain ard1, hits give low values 1 | locus YHR027C, strain rpn1, hits give low values 0.991 | locus YHR030C, strain SLT2, hits give low values 0.987 and 1.02 | locus YHR079C, strain IRE1 (second series), hits give low values 0.977 | locus YHR079C, strain IRE1, hits give low values 1.02 | locus YHR094C, strain hxt1, hits give low values 0.975 | locus YHR129C, strain ARP1, hits give low values 1 | locus YHR142W, strain chs7, hits give low values 0.999 | locus YHR200W, strain rpn10, hits give low values 0.974 | locus YIL066C, strain RNR3, hits give low values 0.989 | locus YIL073C, strain SPO22, hits give low values 0.957 | locus YIL125W, strain kgd1, hits give low values 0.967 | locus YIR030C, strain dcg1, hits give low values 0.985 | locus YJL092W, strain hpr5, hits give low values 0.969 | locus YJL095W, strain BCK1 (second series), hits give low values 0.986 | locus YJL095W, strain BCK1, hits give low values 1 and 1.03 | locus YJL115W, strain asf1, hits give low values 0.987 | locus YJL129C, strain trk1, hits give low values 0.973 | locus YJL134W, strain LCB3, hits give low values 0.994 | locus YJL154C, strain vps35, hits give low values 0.991 | locus YJL164C, strain tpk1, hits give low values 1.01 | locus YJL166W, strain qcr8, hits give low values 0.952 | locus YJL168C, strain set2, hits give low values 0.974 | locus YJL187C, strain SWE1 (second series), hits give low values 0.989 | locus YJL187C, strain SWE1, hits give low values 0.996
